TDP43 rescue = rescues yeast growth from TDP-43 toxicity | TDP-43 expressing yeast growth rescue, BacTiter-Glo, 24 h | actives 1.8% (n = 410,000) | Potency, µM (titrated, usually from 46.1 µM), hits mostly activators | AID 652104; also: nearly all actives have a fitted effect of over 50% in size
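Cell-based yeast growth screen: TDP-43 expression induced in galactose, inoculum OD600=0.02 after raffinose pregrowth to mid-log. Read-out BacTiter-Glo luminescence at 24 hr, 30 deg C; inhibition of toxicity seen as signal increase.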
FUS suppressor = FUS proteinopathy suppression in yeast | S. cerevisiae FUS-expressing, growth rescue, OD600, 24 h | Potency, µM (highest dose often 76.6 µM), hits mostly activators | actives 0.24% (n = 390,000) | AID 1347120; also: nearly all actives have a fitted effect of over 55% in size
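Toxicity suppression screen in FUS-yeast. Cells induced with 2% galactose, starting OD 0.005, treated 24hr at 30C with compounds at multiple final concentrations; growth by OD600.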
aSyn rescue = alpha-synuclein toxicity inhibition in yeast. Potency, µM (top dose mostly 46.1 µM), hits mostly activators. Yeast expressing alpha-synuclein, growth rescue, BacTiter-Glo, 24 h. AID 652106. actives 0.14% (n = 370,000); also: nearly all actives have a fitted effect of over 65% in size
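Rescue of yeast growth: cells expressing toxic alpha-synuclein, induced in galactose at OD600 0.02, incubated with compound 24 h at 30 C. ATP luminescence quantified growth; inhibitors of toxicity appear as activators.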
Abeta rescue = A-beta toxicity reversal in yeast | yeast expressing A-beta42, growth rescue, OD600, 48 h; response scale: 0% DMSO, 100% iron-clioquinol control | Potency, µM (doses to about 46.1 µM), usual class: activators | actives 0.063% (n = 410,000) | AID 1347071; also: nearly all actives have a fitted effect of over 55% in size
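Yeast A-beta toxicity model in growth medium with pinned compounds, 48 h at 30 C; growth read as absorbance at 600 nm. Normalized to FeCl3/clioquinol equimolar mix (positive) and DMSO (negative).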
Large screens that a line does not name were inactive; ! = a repeat was not active. Only some compounds are listed: those with a hit (about 2.1% of all), similar ones and a draw of the others. Calls follow the shape of the dose curve; as a rule, active = well fitted curve in the direction sought with a large enough effect; inconclusive = small, poorly fitted or top-dose-only effect, or another doubt; inactive = no such curve, though single readings can be large; an effect the other way counts as inactive or inconclusive.

O=C(CSc1nnc(SCc2cccc3ccccc23)s1)Nc1ccccc1-c1ccccc1	none (no result: TDP43 rescue, aSyn rescue, Abeta rescue)
CC(C)c1ccc(/C=N/Nc2ccc(C(=O)O)cc2)cc1	TDP43 rescue 11µM
COc1ccc(Cl)cc1NC(=O)CN1C(=O)COc2ccc(S(=O)(=O)NC3CCCC3)cc21	FUS suppressor inconclusive (no result: aSyn rescue)
O=C(N/N=C/c1cc([N+](=O)[O-])ccc1O)Nc1ccccc1	none
CCN(CC)S(=O)(=O)c1ccc(N2CCOCC2)c(NC(=O)c2cc3ccccc3o2)c1	TDP43 rescue 35µM
COc1ccc(C(=O)c2oc3ccc(OC)cc3c2N)cc1	TDP43 rescue 11µM
CSc1nn(Cc2ccc(Cl)cc2)c(N(C(C)=O)C(C)=O)c1S(=O)(=O)c1ccccc1	TDP43 rescue inconclusive (no result: aSyn rescue)
O=C(NC1CCCCN(Cc2ccc(Cl)cc2)C1=O)c1cccc([N+](=O)[O-])c1 (stereo not given)	none (no result: TDP43 rescue, aSyn rescue, Abeta rescue)
CC1CCC/C(=C\Nc2ccc3c(c2)OCO3)C1=O (stereo not given)	FUS suppressor 16µM
Cc1cccc(N2CCN(C(=O)C3CCN(c4ncnc5c4nc4n5CCCCC4)CC3)CC2)c1C	TDP43 rescue inconclusive, FUS suppressor 32µM!
Fc1ccc(CNC(=S)Nc2ccccc2F)cc1	TDP43 rescue inconclusive, Abeta rescue inconclusive
O=C(Oc1ccc(Cl)c2cccnc12)c1ccco1	TDP43 rescue 31.6µM
CCC(CC)C(=O)N1CCc2cc(OC)c(OC)cc2C1COc1ccc(C(=O)OC)cc1 (stereo not given)	TDP43 rescue 28µM, FUS suppressor inconclusive
Cc1ccc(-c2nc(P(=O)(c3ccccc3)c3ccccc3)c(N3CCOCC3)o2)cc1	none
COc1ccc(OC)c(NC(=O)c2c(NCc3ccc(OC)c(OC)c3)sc3c2CCC(C)C3)c1 (stereo not given)	FUS suppressor inconclusive (no result: aSyn rescue)
CC(C)(C)NC(=O)C[n+]1ccc(C(N)=O)cc1	aSyn rescue 35µM
CCN(CC)CCCNC(=O)CSc1nc(-c2ccc(OC)cc2)cc(C(F)(F)F)n1	none (no result: aSyn rescue)
Cc1ccc(CNC(=O)OC(C)(C)C)c(/C=C/S(=O)(=O)NCCc2ccccc2)c1	none (no result: TDP43 rescue, aSyn rescue, Abeta rescue)
CCCCn1c(SCc2nc3ccccc3s2)nc2cc(S(N)(=O)=O)ccc21	FUS suppressor 22.4µM
COC(=O)c1ccccc1NC(=O)CCC(=O)N1CC(C)Sc2ccccc21 (stereo not given)	TDP43 rescue 18µM (no result: aSyn rescue)
CCCCc1c(-c2cccc(Br)c2)ncn1CCc1ccccc1OC	TDP43 rescue 25.1µM
O=C1CCC[C@H]2[C@@H](Cc3ccccc3)[C@@H](O)CC[C@]23CCCN13	none (no result: TDP43 rescue, aSyn rescue, Abeta rescue)
O=C(CSc1nccn1-c1cccc(Cl)c1)Nc1cccc(C(F)(F)F)c1	TDP43 rescue 20µM, Abeta rescue inconclusive (no result: aSyn rescue)
Cn1c(=O)n(CCc2ccccc2)c(=O)c2c1nc1n2CCCN1CCc1ccccc1	TDP43 rescue 13µM
Cc1cccc(Cc2cnc(N3C(=N)SC(C)C3=O)s2)c1 (stereo not given)	TDP43 rescue 22µM, aSyn rescue 10µM, Abeta rescue inconclusive
O=C(c1ccoc1)N1CCN(c2cc(-c3ccco3)nc3cc(-c4ccccc4)nn23)CC1	TDP43 rescue 20µM, FUS suppressor inconclusive
O=Cc1c(NCc2ccccc2F)c2ccccc2[nH]c1=O	TDP43 rescue 11µM
O=C(COC(=O)c1ccccc1)Nc1ccccc1Br	none
CCOC(=O)c1ccc(NC(=O)c2nn(CC)cc2Br)cc1	none
O=C(c1ccccc1)N1CCN(CC(O)COc2cccc3ccccc23)CC1 (stereo not given)	none
Cc1ccccc1NC(=S)NC(=O)C1CCCCC1	Abeta rescue inconclusive
COc1ccc(CCN(Cc2cccs2)S(=O)(=O)c2ccc(C)c(C)c2)cc1OC	none (no result: TDP43 rescue, aSyn rescue, Abeta rescue)
COc1ccccc1N1CCN(S(=O)(=O)CCNC(=O)COc2ccc(C(C)C)cc2)CC1	TDP43 rescue 15.8µM, FUS suppressor inconclusive, Abeta rescue inconclusive (no result: aSyn rescue)
O=C(OCC#CCSc1nnc(-c2cccc3ccccc23)o1)c1ccsc1	none (no result: TDP43 rescue, aSyn rescue, Abeta rescue)
CCCCOc1ccc(C2C(=O)N(C3CCCCC3)CC(=O)N2CC2CCCO2)cc1 (stereo not given)	FUS suppressor 8.9µM
Fc1ccccc1NC(=S)NCc1ccc(Cl)cc1	TDP43 rescue 11µM, Abeta rescue inconclusive
c1ccc2sc(-c3csc4c3CCNC4)nc2c1	none (no result: TDP43 rescue, aSyn rescue, Abeta rescue)
COc1cc(NC(=O)Nc2ccc3c(c2)OCO3)cc(OC)c1OC	none
S=c1[nH]nc(-c2ccc(Cl)cc2)n1-c1ccc2c(c1)OCCO2	none
COc1cccc(C(NC(C)=O)c2ccc3cccnc3c2O)c1 (stereo not given)	FUS suppressor inconclusive, aSyn rescue inconclusive, Abeta rescue inconclusive
COC(=O)[C@]12C[C@H](CC(=O)NCc3cccc4ccccc34)C(=O)N(Cc3cccc4ccccc34)C1=C[C@H](COCc1ccccc1)O[C@@H]2C	none (no result: TDP43 rescue, aSyn rescue, Abeta rescue)
COc1ccc2nc(-c3ccccc3)[nH]c2c1	none
Nc1ccc2c(c1Br)Cc1ccccc1-2	TDP43 rescue 35.5µM
COc1ccc(OC(=O)OCc2ccccc2)cc1	none
O=C1CC(O)(C(F)(F)F)Oc2c1ccc1ccccc21 (stereo not given)	aSyn rescue 12.6µM
CC(C)(C)Cc1c(-c2ccc(Cl)cc2)nc2ccc(Br)cn12	TDP43 rescue 35.5µM
Cc1ccc(NC(=S)NCc2ccc3c(c2)OCO3)cc1	TDP43 rescue 22µM
COc1cccc(Cn2nc(SC)c(S(=O)(=O)c3ccccc3)c2N(C(C)=O)C(C)=O)c1	TDP43 rescue 20µM (no result: aSyn rescue)
Nc1ncc2c(n1)CC(c1ccco1)CC2=O (stereo not given)	TDP43 rescue 14.1µM
Cc1ccc(C(=O)Nc2cccnc2Oc2ccc(Cl)cc2)cc1	none
CCN(CC)C(=O)c1sc2c(c1C)c(=O)n(CCc1ccccc1)c(=O)n2Cc1ccc(C)cc1	TDP43 rescue inconclusive, FUS suppressor inconclusive (no result: aSyn rescue)
O=S1(=O)c2c(cccc2N2CC[C@@H](O)C2)O[C@H]2CCN1C2	none (no result: TDP43 rescue, aSyn rescue, Abeta rescue)
CCOC(=O)c1ccc(N2C(=O)C3CC=CCC3C2=O)cc1 (stereo not given)	none
Fc1ccccc1N1CCN(c2ncnc3c2nc2n3CCCCC2)CC1	TDP43 rescue inconclusive (no result: aSyn rescue)
CCc1ccccc1NC(=O)C1C(c2ccccc2)C1(Cl)Cl (stereo not given)	none
Cc1ccsc1C1Nc2ccc3ncccc3c2C2=C1C(=O)CC(C)(C)C2 (stereo not given)	FUS suppressor 13µM
O=C(CCn1c(=O)c2cccn2c2cccnc21)N1CCN(c2cccc(C(F)(F)F)c2)CC1	TDP43 rescue 25.1µM (no result: aSyn rescue)
Clc1ccc(-c2csc(N/N=C/c3cccnc3)n2)c(Cl)c1	TDP43 rescue 13µM, FUS suppressor inconclusive
Cc1c([C@H]2[C@@H](CC#N)C2(C)C)c2ccccc2n1C	none
CC1(C)OC(=O)C2(Cc3cc([N+](=O)[O-])ccc3N3CCCCC32)C(=O)O1 (stereo not given)	none (no result: TDP43 rescue, FUS suppressor, Abeta rescue)
COc1ccc(NC(=O)c2cc(-c3cc(F)ccc3OC(C)C)n[nH]2)cc1OC	TDP43 rescue 35.5µM

Screening results as filed in PubChem BioAssay.
